Rab9 promoter act: activators of Rab9 promoter | 2.8% of 320,000 active | Potency, µM (titrated, usually from 9.22 µM), usual class: activators | Huh7 Rab9 promoter-luciferase reporter, luminescence, 24 h; further: nearly all actives have a fitted effect of over 60% in size
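Luminescence read-out: Huh7 cells stably expressing Rab9-luciferase, treated 24 h with compound at 37 °C, then lysed with luciferase reagent for 10 min at ambient before reading.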
SMN2 splice up: SMN2 splice variant enhancement; HEK293 SMN2-luciferase splicing reporter, luminescence, 30-36 h; Potency, µM (titrated, usually from 46.1 µM), most hits filed as activators; 2.8% of 210,000 active; AID 1458; further: nearly all actives have a fitted effect of over 55% in size
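qHTS luciferase splicing reporter: luminescence rises when SMN2 exon 7 is included in transfected HEK293 cells. Compound exposure lasted 30-36 h at 37C, with 4.5 mM final sodium butyrate as control, followed by a ONE-Glo read.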
Luc counter: Kinase-Glo luciferase inhibition (counter-screen); Q27757; Kinase-Glo luciferase, ATP luminescence, 8 min; Potency, µM (series often up to 38.3 µM), usual class: inhibitors; 0.28% of 200,000 active; AID 1379; further: nearly all actives have a fitted effect of over 60% in size
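Inhibition of Kinase-Glo luciferase light generation was assessed at 10 uM ATP in pH 7.2 imidazole buffer, with luminescence measured after eight minutes at ambient temperature.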
ELG1 genotoxic: genotoxicity induction in ELG1-luciferase HEK293T cells. 1.3% of 330,000 active. Potency, µM (top dose mostly 46 µM), actives largely listed as activators. HEK293T ELG1-luciferase reporter, luminescence, 16 h; further: nearly all actives have a fitted effect of over 60% in size
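Genotoxic stress is detected as increased luminescence from luciferase-tagged ELG1 in HEK293T cells, measured with ONE-Glo after a 16 hr treatment at 37 °C.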
NPC1 prom act: activates the NPC1 promoter; Huh7 NPC1 promoter luciferase reporter, 24 h; Potency, µM (highest dose often 9.22 µM), usual class: activators; 2.4% of 320,000 active; further: nearly all actives have a fitted effect of over 60% in size
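Luciferase expression driven by the NPC1 promoter was measured in stably transfected Huh7 cells after a 24 h compound incubation, using a luciferase reagent and a luminescence read.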
FLuc counter: inhibits or activates purified firefly luciferase, miR-21 counter-screen; Potency, µM (doses to about 57.5 µM), hits mostly inhibitors; purified FLuc, Km substrates, luminescence inhibition; 6.9% of 360,000 active; further: nearly all actives have a fitted effect of over 55% in size
Target sequence (P08659 whole entry, looked up): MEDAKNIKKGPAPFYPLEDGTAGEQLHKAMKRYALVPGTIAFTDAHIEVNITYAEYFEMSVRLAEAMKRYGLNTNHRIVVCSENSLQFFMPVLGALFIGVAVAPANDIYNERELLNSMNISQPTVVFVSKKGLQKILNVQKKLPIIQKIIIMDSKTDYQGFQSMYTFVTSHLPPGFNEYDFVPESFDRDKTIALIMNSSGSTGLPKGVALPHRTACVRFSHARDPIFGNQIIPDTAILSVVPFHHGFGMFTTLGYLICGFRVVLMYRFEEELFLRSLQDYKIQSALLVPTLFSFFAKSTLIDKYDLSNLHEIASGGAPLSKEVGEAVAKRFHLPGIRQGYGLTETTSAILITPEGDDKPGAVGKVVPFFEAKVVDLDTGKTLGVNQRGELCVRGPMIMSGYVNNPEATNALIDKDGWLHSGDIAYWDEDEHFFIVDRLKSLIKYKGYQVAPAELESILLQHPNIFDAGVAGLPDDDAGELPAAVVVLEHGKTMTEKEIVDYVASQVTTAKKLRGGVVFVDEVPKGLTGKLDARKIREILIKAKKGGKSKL
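Biochemical qHTS of compounds, final roughly 60 µM downward over six points, against 10 nM purified firefly luciferase using Km concentrations of substrates (10 uM D-luciferin, 10 uM ATP) in Tris acetate pH 7.5 buffer; luminescence output.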
A number is an active result; 0 = inactive; ? = inconclusive; - = no result shown; [ ] = another dose, or the depositor's remark. A selection: hits, their analogues and other compounds. The true share with any hit is near 7.5%. The call rests on the fitted dose curve; in most records, active means well fitted curve in the direction sought with a large enough effect; inconclusive means small, poorly fitted or top-dose-only effect, or another doubt; inactive means no such curve, though single readings can be large; an effect the other way counts as inactive or inconclusive.

SMILES | Rab9 promoter act | SMN2 splice up | Luc counter | ELG1 genotoxic | NPC1 prom act | FLuc counter
CCN(CC)S(=O)(=O)c1ccc(N2CCOCC2)c(NC(=O)C23CC4CC(CC(Cl)(C4)C2)C3)c1 | 0 | 0 | 0 | 0 | 0 | 0
Cc1ccc(-c2nnc(NC(=O)c3ccco3)o2)c(C)c1 | ? | - | - | 0 | ? | 2.7µM
Cc1ccc(NC(=O)C(=O)NCC(c2cccnc2)N2CCN(Cc3ccccc3)CC2)cc1F (stereo not drawn) | - | - | - | - | - | 0
COc1cccc(CNC(=O)CN2C(=O)N(c3cc(C)ccc3C)S(=O)(=O)c3ccccc32)c1OC | - | - | - | - | - | 0
COc1ccc(Br)cc1S(=O)(=O)Nc1cc(-c2cn3ccccc3n2)ccc1C | - | 0 | - | - | - | ?
COc1ccccc1CC(=O)Nc1ccc2c(c1)OC1(CCCC1)O2 | - | - | - | 0 | - | -
CC1(C)Cc2nc3scc(NC(=O)c4ccccc4)c3cc2CO1 | 0 | - | - | 0 | 0 | 10.7µM
COc1ccc(C(=O)Nc2nc3nccc(-c4ccccc4)n3n2)cc1 | 0 | 0 | 0 | 0 | 0 | 9.5µM
Clc1ccc(CSc2ccc(-c3ccccn3)nn2)cc1 | ? | 0 | 0 | 23µM | ? | ?
COc1ccc(NC(=S)/N=C(\N)Nc2nc(C)c3ccccc3n2)cc1 | 0 | - | - | 0 | 0 | 9.5µM
Cc1cc(N)n2ncc(-c3cccc(Br)c3)c2n1 | 2.8µM | 0 | 0 | 16µM | ? | 15µM
Cc1csc(NC(=O)c2cccn2C)n1 | 2.24µM | 15.8µM | ? | ? | 3.55µM | 8.49µM
Cc1cc(Cl)ccc1OCCCC(=O)N1CCCCC1 | ? | 0 | 0 | ? | ? | 21µM
O=C(Nc1ccc(S(=O)(=O)N2CCCCCC2)cc1)c1[nH]ncc1[N+](=O)[O-] | ? | - | - | ? | ? | 17µM
O=C(CNC(c1ccccc1)c1ccccc1)Nc1ccccc1Br | 0 | - | - | 0 | 0 | 0
CCOc1ccc(OCc2ccc(C(=O)Nc3cccnc3)o2)cc1 | ? | 7.9µM | 0 | 0 | 0.56µM | ?
O=C(/C=C/c1ccc(Cl)cc1Cl)Nc1ccc(CN2CCOCC2)cc1 | 0 | 0 | 0 | 0 | 0 | 7.57µM
COc1ccc(CCNc2nc(-c3cccnc3)cs2)cc1OC | 0 | 0 | 0 | 0 | 0 | 12µM
CN(C)c1ccc(C(=O)C(=O)c2ccccc2)cc1 | ? | - | - | 0 | 0 | 24µM
Cc1ccc(SC[C@H](c2ccccc2)N2CCN(CCc3ccccc3)CCC2=O)cc1 | 0 | - | - | 0 | 0 | 26.9µM
COc1cc(-c2nnc(SCCOc3cc(C)cc(C)c3)o2)cc(OC)c1OC | - | - | - | - | - | 15.1µM
O=C(c1cc(-c2ccc(F)cc2)on1)N1CCCCCC1 | 1.41µM | - | - | ? | 0.891µM | 5.36µM
Cc1ccc(C2=N/C(=C\N3CCCCC3)C(=O)O2)cc1 | 1.12µM | ? | 0 | 4.11µM | 2.24µM | 5.36µM
Cc1cc(CNC(=O)c2cc(-c3ccccc3)nc3ccccc23)nn1C | 0 | 0 | 0 | 0 | 0 | ?
O=C(/C(=C(\[O-])c1ccccc1)[n+]1ccc2ccccc2c1)c1ccccc1 | 0 | 0 | 0 | 0 | 0 | 23.9µM
SMILES | Rab9 promoter act | SMN2 splice up | Luc counter | ELG1 genotoxic | NPC1 prom act | FLuc counter
Cc1cc(N2CCCC2)ccc1/C=C1\NC(=S)N(C)C1=O | 3.16µM | - | 0 | 0 | ? | 13.5µM
O=C(c1ccccc1)c1cccc(C(=O)c2ccccc2)c1 | 0 | - | - | 0 | 0 | 0
COc1cc(Cl)c(C)cc1NC(=O)Cn1cnc2sc(C)c(S(=O)(=O)N3CCCCC3)c2c1=O | - | 0 | - | - | - | 0
COC(=O)c1cc2oc3ccccc3c2n1CC(=O)Nc1ccc(C)c(F)c1 | - | 0 | - | - | - | 0
Cc1ccc(Cc2nc3ccccc3nc2SCC(=O)N2CCCCC2)cc1 | - | - | - | - | - | 0
O=C(OCc1csc(-c2ccccc2)n1)c1ccccc1O | 4µM | 0 | 0 | ? | 0 | 6µM
O=c1c2c(nc3c(-c4ccc(Cl)cc4)c[nH]n13)CCCC2 | 0 | 0 | 0 | 0 | 0 | 0
CCCN1C(=O)/C(=C/c2ccc(C)s2)NC1=S | 0 | 0 | 0 | 0 | 0 | 27µM
Cc1cccc2nc(-c3cccc(NC(=O)c4ccc(Cl)cc4)c3)cn12 | 0 | 0 | 0 | 0 | 0 | 6µM
CCc1ccc(-c2cc3c(=O)n(CC(=O)NCCCN4CCC(Cc5ccccc5)CC4)nc(C)n3n2)cc1 | 0 | - | - | 0 | 0 | ?
Cc1ccc(N=Cc2sccc2C)cc1C | 0 | 0 | 0 | 0 | 0 | 1.9µM
CC(=O)Nc1ccc2nc(NC(=O)C(Cl)(Cl)Cl)sc2c1 | 0 | - | - | 0 | 0 | 15.1µM
Cc1cccc(NC(=O)c2cnc3scc(C)n3c2=O)c1 | 3.16µM | 12.6µM | 0 | 0 | 3.16µM | 8.49µM
Cc1ccc(NC(=O)c2c(O)c3ccccc3n(C)c2=O)nc1 | 0 | ? | 0 | 0 | 3.55µM | ?
O=C(N/N=C/c1cccn1-c1ccc(O)cc1)c1cccc2ccccc12 | 0 | - | - | 0 | 0 | 0
COc1cccc(/C=N/Nc2ncc(C)c(=O)[nH]2)c1OC | 0 | - | - | 0 | 0 | 0
COc1cc(Cl)c(C)cc1NC(=O)C1CCCN(c2ncnc3onc(-c4ccc(F)cc4)c23)C1 (stereo not drawn) | - | - | - | - | - | 0
CCOc1cccc2sc(N(Cc3cccnc3)C(=O)C3CCCCC3)nc12 | - | - | - | - | - | 0
COC(=O)Nc1c(-c2ccccc2)nc2ccc(Cl)cn12 | 0 | - | - | 0 | 0 | 0
COc1ccc(C)cc1NC(=O)NC(C)c1c(-n2cccc2)sc(C)c1C (stereo not drawn) | - | 0 | - | - | - | 0
O=C(/C(C=Nc1ccc(F)cc1)=C(/O)c1ccco1)C(F)(F)F | 0 | ? | 0 | 7.3µM | 0 | 8.5µM
Cc1nc(-c2ccc(NC(=O)c3ccccc3Br)cc2)cs1 | 2.8µM | 16µM | 0 | ? | ? | 6µM
O=C(CNC(=O)c1ccc(Br)cc1)c1ccc(Br)cc1 | 0 | - | - | 0 | 0 | 0
CCCn1c(=O)c(C(=O)N/N=C/c2ccccc2F)c(O)c2ccccc21 | 2.2µM | 13µM | 0 | ? | ? | 0
COc1ccc2c(c1)cc1c(=O)n(CC(=O)NC3CC3)nc(C)n12 | - | 0 | - | - | - | 0
SMILES | Rab9 promoter act | SMN2 splice up | Luc counter | ELG1 genotoxic | NPC1 prom act | FLuc counter
O=C(N/N=C/c1ccccc1Cl)c1cccc(F)c1 | 2µM | 22µM | 0 | ? | 2.5µM | 4.8µM
S=C(Nc1cccc2ccccc12)NC1CCCCC1 | ? | ? | 0 | ? | 0 | 19µM
CC(=O)Nc1nc2ccc(-c3nc4ccccc4o3)cc2s1 | 4.47µM | 5.01µM | 0 | ? | 2.24µM | 3.38µM
COc1cccc(C(=O)N2CCc3cc(OC)c(OC)cc3C2COc2ccc3c(C)cc(=O)oc3c2)c1 (stereo not drawn) | - | 0 | - | - | - | 0
CC(/C=N/NC(=O)c1cc(-c2ccncc2)nc2ccccc12)=C\c1ccco1 | 0 | 0 | 0 | 0 | 0 | 0
CCOC(=O)c1ccc(N/C=C/C(=O)C(C)(C)C)cc1 | 3.5µM | ? | 0 | ? | 3.5µM | 3µM
C=CCN=C(NC#N)SCC(=O)c1cccc(OC)c1 | ? | ? | 0 | 0 | 3.5µM | ?

Screening results from PubChem BioAssay.
